High-throughput results deposited in PubChem BioAssay by National Center for Advancing Translational Sciences (NCATS).
Hits are enriched below; roughly 0.7% of the tested compounds scored in any of these assays.
Epigenetic reg = regulators of epigenetic silencing causing reporter derepression in mouse cells; murine LDR cells, GFP reporter derepression, 30 h; Potency, µM (doses to about 53.9 µM), for the others: at the highest dose GFP activation, usual class: activators; 280,000 tested, 0.2% active; AID 1865; note: % of control where 0% means no effect; nearly all actives have a fitted effect of over 60% in size
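Derepression of a silenced CMV-GFP reporter in murine LDR cells is scored by enumerating GFP-positive cells with a laser-scanning microplate cytometer after 30 hours of treatment at 37 C.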
Vif-A3G inh = Vif-A3G binding inhibition; Q9HC16; HeLa A3G-eYFP + Vif (tagged APOBEC3G with the HIV-1 protein that degrades it), YFP fluorescence, overnight; Potency, µM (top dose mostly 46.1 µM), inactives show at the top dose activity, negative = active, most hits filed as inhibitors; 410,000 tested, 0.076% active; AID 602310; note: % is set by controls: 0 for no effect and ±100 for the full control effect; nearly all actives have a fitted effect of over 60% in size
Target sequence (Q9HC16 whole entry, looked up): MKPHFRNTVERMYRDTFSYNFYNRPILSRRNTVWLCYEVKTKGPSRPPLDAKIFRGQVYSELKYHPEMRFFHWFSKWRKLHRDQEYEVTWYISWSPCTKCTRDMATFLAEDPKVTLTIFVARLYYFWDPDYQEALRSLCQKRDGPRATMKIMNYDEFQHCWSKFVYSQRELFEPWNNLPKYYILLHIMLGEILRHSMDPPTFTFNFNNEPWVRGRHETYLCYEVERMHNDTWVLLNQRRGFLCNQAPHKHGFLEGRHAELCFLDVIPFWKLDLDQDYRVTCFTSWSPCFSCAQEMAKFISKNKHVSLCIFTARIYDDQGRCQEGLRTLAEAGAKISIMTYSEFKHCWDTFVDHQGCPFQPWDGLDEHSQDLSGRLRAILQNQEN
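HeLa cells stably expressing Vif and C-terminally eYFP-tagged A3G, seeded overnight at 37 deg C, then exposed to compound by pintool overnight at 37 deg C. Rise in yellow fluorescence (Ex 488/Em 500-530, Acumen) marks blocked Vif-driven A3G degradation.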
Vif-APOBEC3F blk = blocks the Vif interaction with APOBEC3F | 390,000 tested, 0.2% active | HeLa A3F-eYFP + Vif (tagged APOBEC3F with the HIV-1 protein that degrades it), YFP fluorescence increase | Potency, µM (highest dose often 46.1 µM), for the others: top-dose activity, negative = active; note: % of control where 0% means no effect; nearly all actives have a fitted effect of over 65% in size
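HeLa cells stably expressing A3F-eYFP plus Vif, plated and incubated overnight at 37 deg C, then exposed to compounds overnight at 37 deg C. Blocked degradation read as raised yellow fluorescence (Ex 488/Em 500-530).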
PINK1 expr mod = modulators of PINK1 expression | PINK1 immunofluorescence, high-content cytometry, 24 h | Potency, µM (top dose mostly 76.6 µM), for inactives: top-dose activation (PINK1 increase), hits mostly activators | 410,000 tested, 0.2% active | AID 624263; active = well fitted activation curve with a large enough effect; inconclusive = small, poorly fitted or top-dose-only effect; cell line not stated here; note: % of control where 0% means no effect; nearly all actives have a fitted effect of over 65% in size
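Stable cell line treated 24 h with compounds at 5 concentrations (CCCP controls), then fixed and immunostained for PINK1 plus nuclear and cell stains; PINK1 immunofluorescence quantified by laser-scanning microplate cytometry.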
GLS inh = blocks human kidney-isoform glutaminase activity; Potency, µM (highest dose often 45.5 µM), without a hit: at the highest dose activity change, negative = inhibition, most hits filed as inhibitors; 410,000 tested, 0.21% active; AID 624170; O94925; GLS enzymatic activity, qHTS titration; note: % is set by controls: 0 for no effect and ±100 for the full control effect
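Enzyme dispensed in phosphate buffer (45 mM, pH 8.2, 0.02% Tween-20), compounds pinned in, then 1 mM L-glutamine solution and the glutamate oxidase–HRP–Amplex Red mix added; fluorescence read immediately and again after 30 min at room temperature.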
* hit, by the source's call; ? = inconclusive; . = not tested or not shown. Unless noted, calls come from the whole dose curve; as a rule, active = well fitted curve in the direction sought with a large enough effect; inconclusive = small, poorly fitted or top-dose-only effect, or another doubt; inactive = no such curve, though single readings can be large; an effect the other way counts as inactive or inconclusive. Potency is the fitted concentration of half-maximal effect.

SMILES	Epigenetic reg	Vif-A3G inh	Vif-APOBEC3F blk	PINK1 expr mod	GLS inh
COC(=O)c1cc(CNC(=O)c2cccc(C)c2)cc(NC(=O)c2ccncc2)c1	.	.	.	0%	.
COc1ccc(O)c(CN2CCC3(CCC(CNC(=O)C4CCCO4)O3)CC2)c1 (stereo not drawn)	.	.	.	-1%	.
CCN(CC)CCN(C(=O)/C=C/c1cccs1)c1nc2ccc(F)cc2s1	.	0%	-16%	11%	-2%
O=C(c1cn(C2CCCN(Cc3cccc(Oc4ccccc4)c3)C2)nn1)N1CCCC1 (stereo not drawn)	.	.	.	0%	.
CCOc1cc(-c2nnc(SCC(=O)Nc3ccc(F)c(F)c3)nc2-c2ccc(OC)c(OCC)c2)ccc1OC	16µM*	-4%	2%	13%	5%
CCOc1cc(CNc2ccc(N3CCCCC3)cc2)cc(Br)c1OCC(=O)NC(C)(C)C	-1%	-19%	?	14µM*	8%
COc1ccc(/C=C2\CCCc3c2nc2ccccc2c3C(=O)O)cc1OC	5%	.	.	.	.
N#C/C(=C/c1ccc(N2CCOCC2)o1)c1nc2ccccc2[nH]1	16µM*	?	?	25µM*	4%
Cc1ccc(CNc2nc(C)c(-c3ccn(CCN4CCOCC4)n3)s2)o1	.	.	.	-1%	.
CC(OC(=O)/C(C#N)=C/c1ccc(N(C)C)cc1)C(=O)N(C)Cc1ccccc1 (stereo not drawn)	.	?	22µM*	1%	8%
CCCNC(=O)Cn1c(=O)/c(=C\c2ccc(-c3ccc([N+](=O)[O-])cc3)o2)s/c1=C\C(=O)C(C)(C)C	0.2µM*	2%	-394%	?	7%
CC1(C)S[C@@H]2[C@H](NC(=O)[C@H](N)c3ccccc3)C(=O)N2[C@H]1C(=O)O	0%	1%	-2%	3%	10µM*
CCN1/C(=C/C=C/c2oc3ccc4ccccc4c3[n+]2CC)Oc2ccc3ccccc3c21	0.13µM*	-101%	-343%	?	-12%
Cc1ccc(C(=O)Cn2nnc(-c3cccs3)n2)cc1	0%	2%	-5%	0%	8%
O=C(O)c1ccccc1N/N=C/c1c(Sc2nnnn2-c2ccccc2)nc2ccccn2c1=O	?	?	-973%	?	11µM*
O=C(O)c1cc(O)c2c(c1)C(=O)c1cc(O)cc(O)c1C2=O	1%	7%	4%	2%	18µM*
COc1cccc(-c2ccc3c(N)c(C(=O)c4ccc(Br)cc4)sc3n2)c1	?	?	7.9µM*	5%	0%
COc1cc(CN2CCc3nnc(C(NS(C)(=O)=O)C(C)C)n3CC2)ccc1F (stereo not drawn)	.	.	.	0%	.
Cc1c(C(=O)NC(C)(C)C)sc2ncnc(NCCN(C)C)c12	.	.	.	0%	.
O/C(=C\c1nc2ccccc2[nH]1)c1cccs1	.	-4%	-3%	1%	18%
O=C(NCC1Cc2cccc(-c3ncccn3)c2O1)C1CCCO1 (stereo not drawn)	.	.	.	0%	.
CCN(CC(=O)Nc1c(F)cccc1F)C(=O)/C=C/c1ccc2ccccc2n1	.	-4%	0%	-1%	10µM*
COc1ccc(C2Nc3cccc4cccc(c34)N2)cc1	-1%	1%	-3%	-1%	23%
Nc1c(C(=O)c2ccc(Cl)cc2)sc2nc3c(cc12)CCC3	?	-8%	25µM*	?	-3%
CO/N=C/C(C#N)c1ncc(C(F)(F)F)cc1Cl (stereo not drawn)	2%	6%	-3%	13µM*	16%
CSc1ccc(-c2sc(Nc3ccccc3)n[n+]2-c2ccccc2)cc1	.	-16%	?	2%	6%
O=C(Nc1cc(Cl)ccc1-n1cncn1)c1ccc([N+](=O)[O-])s1	.	?	?	5µM*	1%
Cc1cc(C)c(NC(=O)c2ccc3c(c2)NC(=O)C(C)S3)c(C)c1 (stereo not drawn)	.	-4%	6%	3%	-3%
